PubChem BioAssay AID743269 (The Scripps Research Institute Molecular Screening Center, 2014)
Hit rate of the full screen: of about 370,000 compounds, about 2,400 (0.65%) were called active.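 Rule for the calls: active = inhibition above the screen-wide mean plus 3 SD (cut at about 13% in these data); inactive = the rest.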 Shown is part of a subset that was picked to be rich in actives.

What follows are compounds tested on HIV-1 integrase (with human LEDGF/p75) (assay: blockers of LEDGF/p75-dependent integrase strand transfer – biochemical, TR-FRET, high throughput, primary screen (AID 743269;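 note: signal is the Cy5 over europium emission ratio at 671 and 618 nm; 0% = plate median of compound wells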)). Conditions: TR-FRET IN-LEDGF/p75 DNA integration, Eu/Cy5; at 3.7 µM; stronger effect = higher value.

inhibition, inactive:
Cc1ccc(-n2c(SCC(=O)Nc3cccc4ccccc34)nnc2-c2ccco2)cc1 1.78%, CCOC(=O)[C@]12CCCC3=C1N(CCC3)C(=O)[C@@H](CC(=O)NCC13CC4CC(CC(C4)C1)C3)C2 0.85%, Cc1cc(=O)oc2c3c(cc(OCC(=O)NCC(O)c4ccccc4)c12)OC(C)(C)CC3 (centres undefined) -5.46%, COC(=O)c1ccc(COc2ccc(/C=C/C(=O)c3ccc(OC)c(CSCC(=O)O)c3)cc2OC)cc1 1.77%, COc1ccc(CCC(C)N2CCc3ccccc3C2)cc1 (centres undefined) 0%, N#Cc1ccc(OC[C@@H](O)CN2CCC(C(O)(c3ccccc3)c3ccccc3)CC2)c(F)c1 1.07%, C/C(=N\Nc1ccc(Cl)nn1)c1ccccc1O -4.19%, Cc1ccc(S(=O)(=O)/N=C(/Nc2ccc3[nH]c(=O)[nH]c3c2)c2ccccc2)cc1 -0.12%, COc1ccccc1/C=C/C1=NC(=C\N(C)C)/C(=O)O1 -2.48%, COc1ccc(-n2c(SCC(=O)Nc3ccccc3-c3ccccc3)nnc2-c2cccnc2)cc1 -1.52%, COc1ccc(N2CCN(CCNS(=O)(=O)c3ccc(Cl)s3)CC2)cc1 -1.84%, COc1ccccc1C(=O)NC1CCCCN(C(C)C)C1=O (centres undefined) -1.35%, CC(=O)N1CCc2cc(S(=O)(=O)NCCC(=O)N3CCCC3)ccc21 -3.8%, COC(=O)[C@]1(C#N)CC(=O)N(CC2CCCCC2)[C@@H]1c1ccccc1 8.17%, Cc1cc(NC(=O)COC(=O)/C=C/c2ccc(C)o2)no1 -2.47%, O=C(c1cccc(N2CCCC2=O)c1)N1CCOCC1 -4.51%, Cc1ccsc1-c1cc(C(=O)O)c2c(ccc3ccccc32)n1 0.22%, O=C(Nc1nnc(-c2ccccc2F)s1)c1ccccc1F 5.09%, Cc1ccccc1NC(=O)C1CCN(c2ncccn2)CC1 -1.73%, CCOC(=O)c1ccc(NC(=O)c2c(NCc3ccccc3)[nH]c(=O)[nH]c2=O)cc1 2.44%, COc1ccc(Cn2ccc3ccc(-c4ccc5ccn(Cc6ccccc6C)c5c4)cc32)cc1 -3.41%, Cc1cc(=O)[nH]c(SCC(=O)Nc2ccc(Cl)cc2C)n1 0.96%, CCOC(=O)[C@]12CCCCC/C=C\1N(Cc1ccc(OC)cc1)C(=O)[C@H]2CC(=O)NCCCN1CCCC1=O -3.19%, COc1ccccc1CCNC(=O)C1CCN(c2nc(C)cc(C)n2)CC1 -0.51%, CC(C)C(C#CC1CC1)N(Cc1ccc2c(c1)OCO2)C(N)=NC(=O)/C=C/c1cccc(C(F)(F)F)c1 (centres undefined) -0.12%, COC(=O)[C@]12C[C@H](CC(=O)N3CCN(C(=O)C4CC4)CC3)C(=O)N(CCC3=CCCCC3)C1=C[C@H](C(C)C)O[C@@H]2C1CC1 -2.49%, CC(=O)c1ccc(OCC(=O)N(C)C2CCS(=O)(=O)C2)cc1 (centres undefined) 1.55%, Cc1cc(NS(=O)(=O)c2ccc(NC(=O)CSc3nnc(SCc4ccc(F)cc4)s3)cc2)nc(C)n1 -3.91%, N[C@@H](Cc1ccccc1)C(=O)N1CCC[C@@H]1C(=O)N1CCC2CCN(S(=O)(=O)c3ccccc3)CC21 (some centres undefined) 3.42%, CCC(NC(=O)C1C2C=CC3(CN(Cc4ccccc4)C(=O)C13)O2)c1ccccc1 (centres undefined) -1.5%, O=C(O)Cn1c(Cc2ccccc2)nc2ccccc21 -1.98%, COc1ccc(CSc2nnc(-c3cccc(C)c3)n2C)cc1 1.05%, CN(Cc1ccccc1)C(=O)CCNC(=O)Cn1cnc2ccccc2c1=O -0.32%, CCC(=O)OCCCN1C(=O)CCC12CCC(c1ccccc1)CC2 (centres undefined) 2.48%, CC(=O)O[C@@]1(C(C)=O)CCC2[C@H]3C=C(C)C4=CC(=O)CC[C@@]4(C)C3CC[C@]21C (some centres undefined) -5.1%, Cc1ccc(C(=O)C2CCN(CC(=O)NCCC(C)C)CC2)cc1 0.16%, CN(C)Cc1cn(-c2ccc(-c3noc4c3C(=O)N(CC(=O)N3CCOCC3)CC4)cc2)nn1 -1.95%, COC1=C[C@H](C(=O)NCCNC(C)=O)[C@H](C)[C@@H](c2ccccc2)CC1=O -0.49%, O=C(c1ccncc1)N1CC[C@H]2[C@H](CCCN2Cc2ccc(F)cc2)C1 1.57%

inhibition, active:
C[C@H]([C@@H](O)[C@@H](O)[C@@H](C)C(C)(C)C)[C@H]1CC[C@H]2C3CC[C@H]4C[C@H](OS(=O)(=O)O)[C@@H](OS(=O)(=O)O)C[C@]4(C)[C@H]3CC[C@]12C (some centres undefined) 22.1%, CC(C)Cn1c(N)c(C(=O)NCc2cccs2)c2nc3ccccc3nc21 23.8%, Oc1cc(O)c2c(c1)OC(c1ccc(O)c(O)c1)C(O)C2 (centres undefined) 17.4%, Oc1cccc(/C=N/Nc2ccc(Cl)nn2)c1O 18.5%, Cc1ccc(-c2cnc(NC(=O)CCC(=O)N(C)Cc3ccccc3)n2C)cc1 38.1%, Oc1c(C=Nc2cccc3nsnc23)ccc2ccccc12 25.6%, Oc1c(CN2CCOCC2)ccc(CN2CCOCC2)c1O 58%, COc1ccc(Cn2cc(CN3CCS(=O)(=O)N(Cc4ccc(-c5cccc(Cl)c5)cc4)C(C)C3=O)nn2)cc1 (centres undefined) 79.8%, Cc1ccc(S(=O)(=O)/N=C2\C=C(NS(=O)(=O)c3ccc(C)cc3)C(=O)c3ccccc32)cc1 14.9%, CC(=O)c1nc2ccccc2n1Cc1ccccc1 22.6%
